Test results as given in the supplement of paper PMC13380429.

System: Vero E6 infected with SARS-CoV-2
Assay: inhibition of SARS-CoV-2 cytopathic effect; higher = more antiviral protection, active = above 15
Details: 48 h

Measured: inhibition of SARS-CoV-2 cytopathic effect

O=C(O)c1ccc2[nH]cc(CCCCN3CC=C(c4ccccc4)CC3)c2c1 [carmoxirole]
inactive: 1 nM 1.76% | 8.33 nM 1.65% | 100 nM -1.21% | 833.33 nM 0.28% | 10000 nM 0.69%

CCCCCNC(=N)N/N=C/c1c[nH]c2ccc(OC)cc12 [tegaserod]
inactive: 1 nM -2.52% | 8.33 nM -0.54% | 100 nM -3.2% | 833.33 nM -3.82% | 10000 nM -1.44%

C[C@]12CC[C@H]3[C@@H](CC[C@]4(O)C[C@@H](O)CC[C@]34C=O)[C@@]1(O)CC[C@@H]2C1=CC(=O)OC1 [K-strophanthidin]
inactive: 1 nM 0.01% | 8.33 nM 0.18% | 100 nM -5.59% | 833.33 nM -12.1% | 10000 nM -16.9%

COc1ccc2c(c1)CN(C)CC2c1ccc(Cl)c(Cl)c1 (stereo not given) [diclofensine]
inactive: 1 nM 3.38% | 8.33 nM 2.5% | 100 nM -1.16% | 833.33 nM 3.57% | 10000 nM 1.83%

NC[C@H]1O[C@H](O[C@H]2[C@H](O[C@@H]3O[C@H](CO)[C@@H](O)[C@H]3O)[C@@H](O)[C@H](N)C[C@@H]2N)[C@H](N)[C@@H](O)[C@@H]1O [ribostamycin-sulfate]
inactive: 1 nM 2.02% | 8.33 nM -0.235% | 100 nM -0.77% | 833.33 nM -1.25% | 10000 nM -0.88%

O=C(O)c1ccc(S(=O)(=O)N(Cl)Cl)cc1 [halazone]
inactive: 1 nM -0.04% | 8.33 nM 2.43% | 100 nM -0.73% | 833.33 nM -4.46% | 10000 nM -0.76%
